Laboratory results as given in ChEMBL document CHEMBL3988442, “University of Dundee, Small-Polar-MMV Screening Library” (2021).
Hit rate of the full screen: of about 48,000 compounds, about 13,000 (27%) showed an effect of 50% or more. The list shows a part of the results.

tested on: Wolbachia pipientis; assay: Anti-Wolbachia Cell-Based Screen; type: functional; parameters: scale not given: in the data most compounds retested in dose-response had high values; conditions: 5 µM

Row | Structure (SMILES) | Percent Effect [%]
1 | Cc1nn(C)c2nc(N(C)CCN(C)C3CCCC3)sc12 | -5.269
2 | O=C(c1coc(-c2ccccc2)n1)N1CCCCC1 | -26.2
3 | Cc1nc(CCN(C)C(=O)CN2CCCCCC2)no1 | 5.465
4 | Cc1cc(NS(=O)(=O)c2c[nH]c3ncccc23)no1 | -5.183
5 | FC(F)(F)c1ccnc(N2CCCC(N3CCOCC3)C2)c1 (stereo unspecified) | 3.517
6 | CCOCc1ccccc1NC(=O)NCC(c1cnn(C)c1)N(C)C (stereo unspecified) | -8.458
7 | Cc1cc(C2CCCN2CCCS(=O)(=O)c2ccccc2)no1 (stereo unspecified) | -10.32
8 | c1ccc(CCN2CCCC2c2ccnc(Nc3cnccn3)n2)cc1 (stereo unspecified) | 169.2
9 | COCCN(C(=O)c1ccccn1)c1nc2c(s1)CCc1c-2cnn1C | 88.66
10 | O=c1c2ccc(Cl)cc2ncn1CCCN1CCCCC1CO (stereo unspecified) | 62.54
11 | CN(CCSc1ccccc1)C(=O)c1cn2c(n1)CNCC2 | -0.3479
12 | CCc1cnc(C)nc1NCCC(=O)N1CCC(C)CC1 | -0.3722
13 | Cc1ncncc1-c1ccnc(N(C)C)n1 | 99.71
14 | CCc1nc(CN(C)Cc2nnc(-c3cccs3)o2)cs1 | -11.05
15 | OCC(O)CSCc1cc(Cl)ccc1Cl (stereo unspecified) | -6.234
16 | CCc1ccc(O)c(C(=O)NC2CCN(Cc3ccncc3)CC2)c1 | 19.96
17 | O=C(NCc1ccccc1)N1CCc2ncnc(NC3CC3)c2CC1 | 108.7
18 | COc1cc(C(=O)NC2COc3ccccc3C2)ccc1OCC(N)=O (stereo unspecified) | 16.72
19 | Cc1ccccc1N1CCN(c2cc(N(C)C)ncn2)C(C)C1 (stereo unspecified) | 2.423
20 | CCc1nc(C)c(C(=O)N2C[C@H]3CC[C@@H]2CN(S(=O)(=O)N(C)C)C3)s1 | 8.94
21 | CC(NC(=O)COc1nc(C(C)(C)C)no1)c1ccco1 (stereo unspecified) | 8.75
22 | CCOCCCC(=O)N(C)C(c1cccc(F)c1)c1ccccn1 (stereo unspecified) | 89.97

Row | Structure (SMILES) | Percent Effect [%]
23 | CN(C)Cc1ccc(C2CCCCN2C(=O)c2cc(C3CC3)n[nH]2)cc1 (stereo unspecified) | 2.856
24 | Cn1cc(C2CN(C(=O)Cc3coc(-c4ccccc4)n3)CCO2)cn1 (stereo unspecified) | -11.89
25 | Cc1nc(CN2CCC(CNC(=O)C3(C#N)CCCC3)CC2)oc1C | -2.689
26 | Cc1cc(C(=O)NC(CC(C)C)C(=O)Nc2cc[nH]n2)c(C)o1 (stereo unspecified) | 2.286
27 | NC(=O)C1(CCCc2ccccn2)CCCN(CCO)C1 (stereo unspecified) | 112.7
28 | O=C(c1cccs1)N1CCc2c(nc(N3CCCC3)[nH]c2=O)C1 | 120
29 | CCOC(=O)NCCC(=O)NCc1ccc(Oc2cccc(F)c2)nc1 | 3.713
30 | Cc1ccccc1CN1C[C@@H]2OCC(=O)N(CC(N)=O)[C@@H]2C1 | -9.838
31 | OC1CCN(c2ccccc2NCc2nc(-c3ccoc3)no2)CC1 | 5.706
32 | CN(C)CCOc1cc(NC(=O)COCC(F)(F)F)ccn1 | 0.1628
33 | CCCC(=O)N1CCC(Nc2ncc(Br)cn2)CC1 | -8.622
34 | O=C(C[C@@H]1COC[C@H]2CN(C(=O)c3cccnc3)C[C@@H]12)N1CCOCC1.O=C(O)C(F)(F)F | 132.5
35 | O=C(CNC1CCc2ncnn2C1)N(Cc1cccs1)C1CC1 (stereo unspecified) | 0.7257
36 | CCn1cnnc1CN(C)Cc1c[nH]nc1-c1ccc(F)cc1 | 6.499
37 | COc1ccc(C(=O)Nc2nncs2)cn1 | -3.004
38 | O=C1CN(C(=O)C2CCCCC2)CC(O)CN1Cc1ccco1 (stereo unspecified) | 88.46
39 | Cc1cccc(C(=O)Nc2cccc3c2C(=O)NC3)n1 | -5.114
40 | CC(C)C1CN(c2ncccn2)CCC(=O)N1Cc1ccc(F)cc1 (stereo unspecified) | -1.405
41 | O=C(NCCn1cccn1)C1CCC(=O)N(CC2CCCCC2)C1 (stereo unspecified) | 7.611
42 | COc1nc2c(cc1C(=O)NCc1noc(-c3ccco3)n1)CCC2 | -22.9
43 | Cc1cc(C)c(S(=O)(=O)Nc2c(C)noc2C)cc1C(=O)O | -6.139
44 | CNc1nc(CNC(=O)Nc2cccc(F)c2C)cs1 | -1.885

Row | Structure (SMILES) | Percent Effect [%]
45 | CC(C)c1noc(CS(=O)(=O)Cc2nc(C(C)C)no2)n1 | -3.73
46 | COc1ncnc(N)c1CNCC(C)SC (stereo unspecified) | 4.865
47 | CC(=O)c1cnc(NCCCN2CCOCC2)nc1C | 89.28
48 | CN(C)C(=O)CNS(=O)(=O)c1cc(Br)ccc1F | 0.0286
49 | COc1cc(OC)nc(N2CCC3(CC2)OCCCC3O)n1 (stereo unspecified) | -8.22
50 | Cc1ccc(NC(C)C(=O)NCc2cccs2)cc1C (stereo unspecified) | -16.27
51 | CCc1cc(N[C@H]2CCC[C@H]2CO)n2nccc2n1 | -20.55
52 | CC(=O)N1CCN(Cn2nc(-c3ccc(F)cc3)oc2=O)CC1 | 6.471
53 | Cc1ccccc1CC(C)(C)NC(=O)c1cccc(OCC(N)=O)c1 | -9.051
54 | CNC(=O)C1(C)CN(c2nnc(C)c3ccccc23)CCO1 (stereo unspecified) | 101.8
55 | CSC1(CNC(=O)NC(C)c2ccc(F)c(F)c2)CCOCC1 (stereo unspecified) | -14.87
56 | Cc1cc(-c2ccc(=O)n(C3CCN(C(=O)C4CC4)CC3)n2)c(C)o1 | 96.13
57 | COCc1nc(C(=O)N2CCCC2c2c(C)nn(C)c2C)cs1 (stereo unspecified) | 3.792
58 | Cc1ncc(CNC(=O)CCc2cccc(F)c2)c(C2CCCN2C)n1 (stereo unspecified) | 2.906
59 | CC(=O)Nc1nc(C(=O)N2CCCC(n3nc(C)cc3C)C2)cs1 (stereo unspecified) | -2.313
60 | O=C(O)c1cc(-c2cc[nH]n2)cc(S(=O)(=O)N2CCCCCC2)c1 | 5.373
61 | CCS(=O)(=O)N1CCc2cc(C(=O)NC)c(N(C)C)nc2CC1 | 15.07
62 | Cl.N#Cc1cnc2ccccc2c1N1CCN(CCC(=O)O)CC1 | -4.307
63 | Cc1nc[nH]c1-c1c(-c2ccccc2)ncn1C1CCNC1 (stereo unspecified) | 7.819
64 | Cl.c1cncc(CNCc2cccs2)c1 | 109.5
65 | CCn1c(N)nc2cc(C(=O)NCCc3sccc3C)cnc21 | 9.086
66 | Clc1ccccc1CCn1ccnc1-c1cn(C2CCNCC2)nn1 | 101.1

Row | Structure (SMILES) | Percent Effect [%]
67 | COc1ccc(OCc2nc(C(=O)N3CC[C@H](O)[C@@H](O)C3)co2)cc1 | -2.37
68 | Cc1cc(C)n(CC2CCCN2C(=O)CCCNc2ncccn2)n1 (stereo unspecified) | -5.56
69 | O=C(C[S+]([O-])Cc1c(Cl)cccc1Cl)N1CCc2sccc2C1 (stereo unspecified) | -11.53
70 | O=C(CCn1ncc2ccccc21)N1CCCC(Cc2cccnc2)C1 (stereo unspecified) | 101.6
71 | O=C(c1cc(-n2cccn2)ccn1)N1CCOc2ncccc21 | -22.54
72 | O=C(O)c1cc(-n2cc3c(n2)CCC3)cc(S(=O)(=O)NC2CCCC2)c1 | -14.64
73 | O=C1CCC(=O)N1CCN1CCN(c2cc(F)ccc2F)CC1 | -16.23
74 | OC1(CN2CCCC2)COCCN(c2noc(-c3ccccc3)n2)C1 (stereo unspecified) | -20.3
75 | CCCc1cc(C(=O)NCCCC(=O)N2Cc3ccccc3C2)[nH]n1 | -1.2
76 | Cc1ccc(CN2CCNC(C(=O)NC3CC3)C2)cc1C (stereo unspecified) | 34.83
77 | CCC(=O)NCC(=O)Nc1ncc(I)cc1C | -1.135
78 | CC(C)(N)c1cn(C2CCN(c3ncccc3Cl)CC2)nn1 | -9.362
79 | Cc1nc2cc(C3CCCCN3C(=O)C3CC3)nn2c(O)c1C (stereo unspecified) | 136.9
80 | Nc1cc2c(nn1)CCN(C(=O)c1ccc(Oc3cccnc3)cc1)C2 | 5.491
81 | Cc1ccc(-c2nn(-c3cccc(F)c3)cc2CN(CCO)CCO)o1 | 2.921
82 | COc1cc(C)cc(C(C(=O)O)N(C)Cc2ccncc2C)c1OC (stereo unspecified) | 4.518
83 | COc1cccc(OCCN2CC[C@@](O)(C3CCOCC3)[C@H](C)C2)c1 | 98.26
84 | CCC(=O)NCc1ccccc1Cn1ccnc1 | 2.122
85 | CN1N=C(C(=O)N(Cc2ccco2)C2CCCC2)CCC1=O | 120.9
86 | NC(=O)C1(c2cnccn2)CCCN1Cc1cccc(Cl)c1 (stereo unspecified) | 110.7
87 | CCCC(=O)NCC(=O)Nc1cc(F)ccc1SCC(F)F | 9.844
88 | COc1cccc2ccc(N3CCC(O)(C(=O)O)CC3)nc12 | 85.02

Row | Structure (SMILES) | Percent Effect [%]
89 | Cc1ccc2c(c1)OC(C)(C)CC2NC(=O)C1CCN(C)CC1 (stereo unspecified) | -0.1155
90 | CC(C)(C)c1n[nH]cc1CN1CCc2nc3ccsc3c(=O)n2CC1 | -17.99
91 | FC(F)(F)c1cc(C2CCCN(c3ncccn3)C2)n2ccnc2n1 (stereo unspecified) | 126.4
92 | O=C(c1cscn1)N1CCC(Cn2cc(-c3ccsc3)nn2)CC1 | 2.039
93 | Cc1nc(NS(=O)(=O)c2ccc(C)c(Br)c2)no1 | -20.05
94 | CCC1CN(Cc2ccccc2)CCN1Cc1nnc(C2CCC2)o1 (stereo unspecified) | 7.114
95 | CO[C@H]1C[C@@H]2CN(C(=O)c3n[nH]c4c3CCCC4)C[C@@H]2C1 | 95.28
96 | Cc1nn(C)c(N2CCOCC2)c1CNCc1ccc(CO)c(F)c1 | 138
97 | Cc1noc([C@H]2CC[C@@H]3[C@@H](CCN3c3ncccn3)O2)n1 | 101.9
98 | COCCn1cnc2ccc(NC(=O)C3CC3)cc2c1=O | 108.4
99 | CC(C)c1nn(C)c(N2CCOCC2)c1CNCCS(C)(=O)=O | -4.469
100 | Cc1ccccc1S(=O)(=O)N1CCc2c(ncnc2N(C)C)C1 | -0.5839
101 | CCn1cc(CN2CCC(O)(Cn3nc(C)ccc3=O)CC2)cn1 | 106.9
102 | Cn1ccc(C2CCCCN2C(=O)c2cccc(Cn3cccn3)c2)n1 (stereo unspecified) | -10.23
103 | Cc1nsc(NC(=O)N2CCCC2C)n1 (stereo unspecified) | -6.715
104 | CCn1cc(CNc2ccc(Br)c(OC)c2)cn1 | 3.911
105 | CCN(CC)C(=O)c1ccc(Cl)c(NC(=O)c2csnn2)c1 | 102.3
106 | CCN(CCCc1ccccc1C)S(C)(=O)=O | 5.478
